Measurements reported in the supplement of paper PMC12494721.
Counter-ions that a name gives are not always drawn.

system: Escherichia coli IAI1; assay: growth (OD595) fold change vs plate DMSO controls (fold change (ratio)); higher = more growth; settings: incubation time: 27 h, anaerobic, 37 °C
Method in brief: (§1)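 The reported measure is growth: the fold change against the median of DMSO controls on the plate. Absorbance at 595 nm from anaerobic 96-well mGAM cultures grown for 27 h at 37 °C was blank-subtracted, corrected for background with 20 µM compound solutions in water, and converted to OD with a calibration factor of 5. Fold changes above 1.5 appear as NA, and values are the mean of 2 biological replicates.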

Row | Compound | growth
1 | CCN(CC)CCNC(=O)c1ccc(N)cc1 [Procainamide hydrochloride] (20 µM) | 0.979
2 | Clc1ccccc1CN1CCc2sccc2C1 [Ticlopidine hydrochloride] (20 µM) | 0.944
3 | O=C(O)[C@H]1/C(=C/CO)O[C@@H]2CC(=O)N21 [Clavulanate potassium salt] (20 µM) | 1.01
4 | CC(C)(C)CC(C)(C)c1ccc(OCCOCC[N+](C)(C)Cc2ccccc2)cc1 [Benzethonium chloride] (20 µM) | 0.964
5 | CO/N=C(\C(=O)N[C@@H]1C(=O)N2C(C(=O)O)=C(C[N+]3(C)CCCC3)CS[C@H]12)c1csc(N)n1 [Cefepime hydrochloride] (20 µM) | 0

system: Klebsiella aerogenes DSM 30053; assay: as above; settings: incubation time: 27 h, anaerobic, 37 °C
Method in brief: as §1

Row | Compound | growth
6 | CN(CCOc1ccc(NS(C)(=O)=O)cc1)CCc1ccc(NS(C)(=O)=O)cc1 [Dofetilide] (20 µM) | 1.03
7 | OC(c1cc(C(F)(F)F)nc2c(C(F)(F)F)cccc12)C1CCCCN1 (stereo unspecified) [Mefloquine hydrochloride] (20 µM) | 0.808
8 | COc1cc2nc(N3CCN(C(=O)c4ccco4)CC3)nc(N)c2cc1OC [Prazosin hydrochloride] (20 µM) | 0.998
9 | CCc1c2c(nc3ccc(OC(=O)N4CCC(N5CCCCC5)CC4)cc13)-c1cc3c(c(=O)n1C2)COC(=O)[C@]3(O)CC [Irinotecan hydrochloride trihydrate] (20 µM) | 0.974
10 | O=C(O)CCNC(=O)c1ccccc1 [Betamipron] (20 µM) | 0.813
11 | Cc1cc(C(C)(C)CC(C)(C)C)ccc1OCCOCC[N+](C)(C)Cc1ccccc1 [Methyl benzethonium chloride] (20 µM) | 1.04
